PRC2 inh: EZH2 (human) methyltransferase inhibition. Q15910. PRC2 H3K27 methylation, DELFIA TRF, 1 h. inhibition, % at 12.5 µM. hit rate 0.35% among 57,000;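 active = mean inhibition of replicates at least 50% and every single replicate also reaching 50%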;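 also: dimethyl H3K27 on biotinylated H3 21-44 peptide detected by antibody; plate controls were median neutral control wells for no effect and median positive control wells for full effect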
Starred values were filed as active, the others as inactive. Many of the other results were omitted from the sample, so hits are more common in it than they were.

SMILES	PRC2 inh
CC1(OC(=O)/C=C/c2ccccc2)CC(O)C2C=COC(OC3OC(CO)C(O)C(O)C3O)C21 (stereo unspecified)	12
CO[C@@H]1CN(C)C(=O)c2ccc(NS(=O)(=O)c3cccc(F)c3)cc2OC[C@H](C)N(Cc2cc(F)ccc2F)C[C@@H]1C	54*
COc1ccc(-c2coc3c(OC)c(OC)cc(OC)c3c2=O)cc1	7
Cc1ccc(OCC(=O)Nc2ccc(Cl)cc2C(=O)O)cc1C	17
COc1c(O)cc2c(c1O)[C@H]1O[C@H](CO)[C@@H](O)[C@H](O)[C@@H]1OC2=O	8
O=C(CSc1nc2ccccc2c(=O)[nH]1)Nc1ccc(F)c(Cl)c1	31
O=S(=O)(Nc1ccc(O)c(Sc2nc3ccccc3s2)c1)c1ccccc1	2
O=C1C[C@@H](c2ccc(O)cc2)Oc2cc(O)c([C@@H]3O[C@H](CO)[C@@H](O)[C@H](O)[C@H]3O)c(O)c21	-34
c1cnc(SCCCCOc2ccc3c(c2)CCC3)nc1	54*
Cc1ccc(/C=N/NC(=O)CCCCCC(=O)Nc2ccccc2O)o1	-18
C=CCNC(=O)[C@H]1[C@@H]2C(=O)O[C@@H](c3ccccc3)[C@@H](c3ccccc3)N2[C@@H](c2ccccc2OCCO)[C@]12C(=O)Nc1ccc(C#Cc3ccc(OC)cc3)cc12	-19
COC(=O)CCCCCCC(=O)N/N=C/C[C@H](O)[C@H](O)[C@@H](C)O	13
Cc1cc(Br)c(NC(=O)CSc2nnc(-c3ccccc3)o2)cc1C	5
COc1ccccc1NC(=O)CSc1nc(O)cc(=O)n1-c1ccccc1	4
C[C@@H]1CC[C@@]23CCC4(C)[C@@](C=CC5[C@@]6(C)CC[C@H](O)C(C)(C)C6CC[C@]54C)(OC2=O)C3[C@H]1C (stereo partly specified)	3
O=C(O)CCCC(=O)Nc1cc(C(=O)O)ccc1Cl	-3
Cc1cc(Cl)cc(Cl)c1OCC(=O)Nc1cccc(NC(=O)c2ccccc2Cl)c1	1
O=C(CCCCC(=O)N/N=C/c1ccncc1Br)NO	6
COc1c(OC2OC(CO)C(O)C(O)C2O)ccc(O)c1C(=O)OCc1ccccc1O[C@@H]1O[C@H](CO)[C@@H](O)[C@H](O)[C@H]1O (stereo partly specified)	18
O=C(CCCCC(=O)N/N=C/c1c(O)ccc2ccccc12)NO	-11
CCn1c(SCC(=O)Nc2ccc(Br)c(Cl)c2)nnc1-c1ccccc1F	9
COc1ccccc1NC(=O)C(Cc1ccccc1)N1C(=O)C2C3c4ccccc4C(c4ccccc43)C2C1=O (stereo unspecified)	-2
Nc1c(S(=O)(=O)O)cc(Nc2cccc3ccccc23)c2c1C(=O)c1ccccc1C2=O	82*
N#Cc1c(-c2ccco2)nc(SCC(=O)Nc2ccc(I)cc2)[nH]c1=O	54*
Cc1sc2nc(SCc3n[nH]c(=S)n3-c3ccccc3)[nH]c(=O)c2c1C	-3
SMILES	PRC2 inh
CC1=CC(=O)OC1(O)CCC(C)CC(=O)O (stereo unspecified)	100*
CC(C)c1onc(-c2c(Cl)cccc2Cl)c1COc1ccc(/C=C/c2cccc(C(=O)O)c2)c(Cl)c1	73*
COc1cccc(C#Cc2cnc3c(c2)C(=O)N([C@H](C)CO)C[C@@H](C)[C@H](CN(C)C(=O)C2CCCCC2)O3)c1	95*
Cc1cc(Oc2ccccc2)nc(SCC(=O)Nc2ccc(Cl)cc2Cl)n1	19
COc1c(C)cc(Br)cc1C(=O)NC(=S)Nc1sc2c(c1C(N)=O)CCCCC2	-11
CCn1c(SCC(=O)Nc2ccccc2-c2ccccc2)nnc1-c1cccs1	-1
COC(=O)c1ccc(C2C(C(=O)c3ccco3)C(=O)C(=O)N2Cc2ccco2)cc1 (stereo unspecified)	-7
Cc1nnc(SCC(=O)c2c(C)[nH]c3ccccc23)s1	-22
Cc1ccc(-c2nn(-c3ccc(C)cc3)c3c2cnc2c(F)cccc23)cc1	-7
COC(=O)COc1cccc(NC(=O)c2ccc(-c3ccccc3)cc2)c1	-21
CNC(=O)CN(c1ccc(Br)cc1)S(=O)(=O)c1ccc(C)cc1	-15
CCCCCCCC/C=C/CCCCCCCC(=O)NCCc1ccc(O)c(O)c1	68*
C=C1C(O)CC2C(C(=O)OC)=CO[C@@H](O[C@@H]3O[C@H](CO)[C@@H](O)[C@H](O)[C@H]3O)C12 (stereo partly specified)	25
O=c1c(OC2OCC(O)C(O)C2O)c(-c2ccc(O)c(O)c2)oc2cc(O)cc(O)c12 (stereo unspecified)	99*
C=C[C@H]1[C@H](O[C@@H]2O[C@H](CO)[C@@H](O)[C@H](O)[C@H]2O)OC=C(C(=O)OC)[C@H]1C[C@@H]1N[C@H](C(=O)O)Cc2c1[nH]c1ccccc21	98*
CC1(C)[C@H]2CC=C(/C=N\NC(=O)CCCCC(=O)NO)[C@@H]1C2	-7
COc1c(OC)c(O)c2c(=O)cc(-c3ccc(O)cc3)oc2c1OC	3
Cc1ccc(NC(=O)CSc2nc(-c3ccccc3)cc(=O)[nH]2)cc1Cl	14
Cc1ccc(C2=NC3(CCN(C(=O)OC(C)(C)C)CC3)NC2=S)cc1	4
CSc1ccccc1NC(=O)CSc1nnnn1-c1ccccc1C	15
COc1ccc([N+](=O)[O-])cc1NC(=O)CCSc1ccc(C)cc1	7
O=C1O[C@@H](c2ccccc2)[C@@H](c2ccccc2)N2[C@@H](c3ccccc3OCCO)[C@]3(C(=O)Nc4ccc(C#CCCO)cc43)[C@@H](C(=O)Nc3nc4ccccc4s3)[C@H]12	-15
N#C[C@@H](O[C@@H]1O[C@H](CO)[C@@H](O)[C@H](O)[C@H]1O[C@@H]1O[C@H](CO)[C@@H](O)[C@H](O)[C@H]1O)c1ccccc1	-11
COc1ccc([C@H]2C[C@H]3C(I)=CC2C(=O)[C@]32CO2)cc1OC	-8
C[C@H]1CN([C@@H](C)CO)C(=O)c2cc(C#Cc3ccccc3)cnc2O[C@@H]1CN(C)CC1CCOCC1	-12
SMILES	PRC2 inh
CCOC(=O)c1c(-c2ccc(C)cc2)csc1NC(=O)c1cccc(OC(C)=O)c1	1
CCOC(=O)c1c(-c2ccc(Cl)cc2)csc1NC(=O)C1CCCCC1C(=O)O (stereo unspecified)	58*
NC(=O)[C@@H]1[C@H]2C(=O)O[C@H](c3ccccc3)[C@H](c3ccccc3)N2[C@H](c2ccc(OCCO)cc2)[C@@]12C(=O)Nc1ccc(C#CC3(O)CCCCCC3)cc12	-29
COc1ccc(C)cc1S(=O)(=O)N(CC(N)=O)c1ccc(Cl)cc1	-9
Oc1ccc([C@@H]2Oc3cc(O)cc(O)c3C[C@@H]2O)cc1	89*
COc1ccc(OC)c(C2C(C(=O)c3ccco3)C(=O)C(=O)N2CCN(C)C)c1 (stereo unspecified)	-26
O=C1C[C@@H](c2ccc(O)c(O)c2)Oc2cc(O[C@@H]3O[C@H](CO)[C@@H](O)[C@H](O)[C@H]3O)cc(O)c21	5
O=c1c(-c2ccc(O)cc2)coc2cc(OC3OC(CO)C(O)C(O)C3O)cc(O)c12 (stereo unspecified)	9
CC1CCN(S(=O)(=O)c2cn(CC(=O)N(C)Cc3ccccc3)c(=O)c3ccccc23)CC1	-117
COc1cccc(C#Cc2cnc3c(c2)C(=O)N([C@@H](C)CO)C[C@H](C)[C@H](CN(C)C(=O)C2CCC2)O3)c1	12
Cc1ccc(S(=O)(=O)N[C@H](C(=O)NCCn2cc(C(=O)NO)nn2)C(C)C)cc1	5
CC1CC(=O)[C@]2(C)CC[C@]3(C)C(C(=O)C(O)C4[C@@]5(C)CC[C@H](O)C(C)(C(=O)O)C5CC[C@]43C)C2C1C (stereo partly specified)	70*
COc1cc(-c2oc3cc(O)cc(O)c3c(=O)c2O[C@@H]2O[C@H](CO)[C@@H](O)[C@H](O)[C@H]2O)ccc1O[C@@H]1O[C@H](CO)[C@@H](O)[C@H](O)[C@H]1O	-9
Cc1ccc(SCCCCSc2nc(C)cc(=O)[nH]2)cc1	39
CN(C)CCNC(=O)c1cc(-c2cccnc2)nc2c(Cl)cccc12	0
